# ChEMBL document CHEMBL3988442, “University of Dundee, Small-Polar-MMV Screening Library” (2021)
# Target: T1, Methionyl-tRNA synthetase, putative (Leishmania donovani (strain BPK282A1)) (UniProt E9BF75)
# T1 sequence (whole entry): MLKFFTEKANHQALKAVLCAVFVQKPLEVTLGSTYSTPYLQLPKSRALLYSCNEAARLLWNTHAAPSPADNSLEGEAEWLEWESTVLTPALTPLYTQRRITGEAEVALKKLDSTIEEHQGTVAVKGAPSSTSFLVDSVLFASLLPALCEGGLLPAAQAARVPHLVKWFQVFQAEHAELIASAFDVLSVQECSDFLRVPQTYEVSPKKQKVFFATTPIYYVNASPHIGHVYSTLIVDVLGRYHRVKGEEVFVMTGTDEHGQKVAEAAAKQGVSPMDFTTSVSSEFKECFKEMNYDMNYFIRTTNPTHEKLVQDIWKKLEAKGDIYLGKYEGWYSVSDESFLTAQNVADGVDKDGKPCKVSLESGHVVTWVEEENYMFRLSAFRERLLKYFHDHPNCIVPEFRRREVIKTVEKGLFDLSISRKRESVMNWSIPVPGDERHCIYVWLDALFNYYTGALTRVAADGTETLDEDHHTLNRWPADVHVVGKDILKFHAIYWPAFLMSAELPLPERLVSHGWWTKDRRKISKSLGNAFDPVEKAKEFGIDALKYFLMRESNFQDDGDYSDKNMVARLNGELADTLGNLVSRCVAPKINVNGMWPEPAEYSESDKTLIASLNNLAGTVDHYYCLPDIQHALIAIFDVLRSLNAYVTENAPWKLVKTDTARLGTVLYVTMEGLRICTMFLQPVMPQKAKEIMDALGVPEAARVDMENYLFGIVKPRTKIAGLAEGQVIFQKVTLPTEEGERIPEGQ
# Experiment: Leishmania donovani Methionine tRNA synthetase (LdMetRS):v7. Dose response assay
# Format: functional
# Set-up: conc 80 nM, time 150 minutes
compound,measurement,setting,value
CCc1cccc(Nc2nc(NCCO)c3sccc3n2)c1,PXC50,MAX_EFFECT 17.21470019,< 4
same,PXC50,MAX_EFFECT 27.31277533,< 4
same,PXC50,MAX_EFFECT 37.39669421,< 4
Cc1sc2nc(C(F)(F)F)nc(N3CCCN(C)CC3)c2c1C,PXC50,MAX_EFFECT 3.916449086,< 4
same,PXC50,MAX_EFFECT 8.877284595,< 4
Cn1ncc2c(NCCO)nc(NCc3cccc(F)c3)nc21,PXC50,MAX_EFFECT 8.142493639,< 4
same,PXC50,MAX_EFFECT 8.301886792,< 4
same,PXC50,MAX_EFFECT 9.649122807,< 4
OCCNc1nc(Nc2cccc(Cl)c2)nc2ccsc12,PXC50,"BOTTOM 1.378134297, HILLSLOPE 1.322835543, MAX_EFFECT 77.47933884, TOP 79.16655544",5.15
same,PXC50,"BOTTOM 6.064283009, HILLSLOPE 1.027674538, MAX_EFFECT 79.88394584, TOP 88.71842546",4.91
same,PXC50,"BOTTOM -3.793761971, HILLSLOPE 0.936804969, MAX_EFFECT 83.25991189, TOP 91.73851926",5.08
CN(CCO)c1nc(Nc2ccc(F)c(F)c2)nc2c1cnn2C,PXC50,"BOTTOM 0.0, HILLSLOPE 0.946216108, MAX_EFFECT 71.34724858, TOP 77.67704584",5.71
same,PXC50,"BOTTOM 6.419914674, HILLSLOPE 1.323004722, MAX_EFFECT 73.51598174, TOP 75.78870148",5.35
same,PXC50,"BOTTOM 11.43918674, HILLSLOPE 1.794336173, MAX_EFFECT 61.32075472, TOP 56.10925087",5.63
COc1cc(Nc2nc(NCCO)c3cnn(C)c3n2)cc(C(F)(F)F)c1,PXC50,MAX_EFFECT 10.13215859,< 4
same,PXC50,MAX_EFFECT 10.95041322,< 4
same,PXC50,MAX_EFFECT 12.18568665,< 4
N[C@@H]1c2ccccc2C2(CCN(c3cnc4ccccc4n3)CC2)[C@H]1O,PXC50,"BOTTOM 0.263751901, HILLSLOPE 1.516790173, MAX_EFFECT 51.81975737, TOP 100.0",4.02
same,PXC50,"BOTTOM -0.439515819, HILLSLOPE 1.13741317, MAX_EFFECT 66.44295302, TOP 100.0",4.24
same,PXC50,"BOTTOM -1.864115217, HILLSLOPE 1.086184415, MAX_EFFECT 68.05555556, TOP 100.0",4.32
CC(=O)N[C@H](COc1cccc(F)c1Oc1ccc(Cl)cc1)CC(C)C,PXC50,MAX_EFFECT 3.105590062,< 4
same,PXC50,MAX_EFFECT 4.051172708,< 4
CNc1cc(-c2cccc(CN)c2)c2cc[nH]c2n1,PXC50,"BOTTOM 0.988395417, HILLSLOPE 1.522848712, MAX_EFFECT 89.26174497, TOP 100.0",4.55
same,PXC50,"BOTTOM -0.303339397, HILLSLOPE 1.457263574, MAX_EFFECT 90.27777778, TOP 100.0",4.5
same,PXC50,"BOTTOM -1.705392775, HILLSLOPE 1.008817214, MAX_EFFECT 54.59272097, TOP 100.0",4.07
Cn1ncc2c(N3CCC[C@H]3CO)nc(Nc3ccc(F)c(F)c3)nc21,PXC50,"BOTTOM 3.354874327, HILLSLOPE 0.975942115, MAX_EFFECT 81.27853881, TOP 88.63537555",5.05
same,PXC50,"BOTTOM 5.651213015, HILLSLOPE 1.001049773, MAX_EFFECT 83.58490566, TOP 90.01230887",5.05
same,PXC50,"BOTTOM 9.222423555, HILLSLOPE 1.183933311, MAX_EFFECT 81.21442125, TOP 84.5225205",5.23
OCCNc1nc(Nc2cccc(OC(F)(F)F)c2)nc2ccsc12,PXC50,"BOTTOM -3.252318024, HILLSLOPE 0.711277169, MAX_EFFECT 57.23140496, TOP 100.0",4.23
same,PXC50,MAX_EFFECT 49.7098646,< 4
same,PXC50,MAX_EFFECT 49.77973568,< 4
Cc1nc(NCC2COCCO2)c2c3c(sc2n1)CCC3 (configuration not stated),PXC50,MAX_EFFECT 5.303030303,< 4
same,PXC50,MAX_EFFECT 6.632653061,< 4
CC(C)CCNc1nnc(C(C)C)s1,PXC50,MAX_EFFECT 4.081632653,< 4
same,PXC50,MAX_EFFECT 6.479859895,< 4
same,PXC50,MAX_EFFECT 7.971014493,< 4
FC1(F)CCN(Cc2cccnc2)CC12CCN(c1cnccn1)C2 (configuration not stated),PXC50,MAX_EFFECT 4.081632653,< 4
same,PXC50,MAX_EFFECT 6.355140187,< 4
Nc1nc(-c2cccs2)cc(C(F)(F)F)n1,PXC50,MAX_EFFECT 6.382978723,< 4
same,PXC50,MAX_EFFECT 7.772020725,< 4
NS(=O)(=O)c1cc(C(=O)O)cnc1Nc1cccc(C(F)(F)F)c1,PXC50,MAX_EFFECT 5.660377358,< 4
same,PXC50,MAX_EFFECT 10.0877193,< 4
same,PXC50,MAX_EFFECT 16.28498728,< 4
NS(=O)(=O)c1ccc(Nc2ncccc2S(N)(=O)=O)cc1,PXC50,MAX_EFFECT 6.072106262,< 4
same,PXC50,MAX_EFFECT 13.21585903,< 4
same,PXC50,MAX_EFFECT 15.90909091,< 4
OCCCNc1nccc(Nc2cccc(F)c2)n1,PXC50,MAX_EFFECT 2.056074766,< 4
same,PXC50,MAX_EFFECT 11.40142518,< 4
same,PXC50,MAX_EFFECT 18.45493562,< 4
COc1ccc(-c2nc3c([nH]2)CCNC3C(=O)O)c2ccc(C)nc12 (configuration not stated),PXC50,"BOTTOM 1.718114205, HILLSLOPE 1.017534888, MAX_EFFECT 58.69565217, TOP 100.0",4.17
same,PXC50,"BOTTOM 3.702697872, HILLSLOPE 1.816429842, MAX_EFFECT 76.89768977, TOP 100.0",4.25
same,PXC50,"BOTTOM -10.20592251, HILLSLOPE 0.737543358, MAX_EFFECT 64.87455197, TOP 100.0",4.33
Cn1ncc2c(N3CCCCC3)nc(Nc3ccc(F)c(F)c3)nc21,PXC50,"BOTTOM 9.784183065, HILLSLOPE 1.295074552, MAX_EFFECT 52.03094778, TOP 54.78178501",5.24
same,PXC50,MAX_EFFECT 30.83700441,< 4
same,PXC50,MAX_EFFECT 34.09090909,< 4
Cn1ncc2c(NCCS(C)(=O)=O)nc(Nc3ccc(F)c(F)c3)nc21,PXC50,MAX_EFFECT 19.95249406,< 4
same,PXC50,MAX_EFFECT 30.90128755,< 4
same,PXC50,MAX_EFFECT 33.0754352,< 4
OCCNc1nc(Nc2cccc(C(F)(F)F)c2)nc2ccsc12,PXC50,MAX_EFFECT 27.65957447,< 4
same,PXC50,MAX_EFFECT 37.44493392,< 4
same,PXC50,MAX_EFFECT 44.00826446,< 4
NCC1Cc2cc(-c3nccc(N4CCC(O)CC4)n3)cc(F)c2O1 (configuration not stated),PXC50,"BOTTOM 4.57074024, HILLSLOPE 1.301030074, MAX_EFFECT 74.63768116, TOP 104.4144526",4.29
same,PXC50,"BOTTOM 7.212229631, HILLSLOPE 1.389029539, MAX_EFFECT 78.85304659, TOP 100.0",4.36
same,PXC50,"BOTTOM 8.369250909, HILLSLOPE 1.751405643, MAX_EFFECT 88.77887789, TOP 100.0",4.37
NCC1Cc2cc(-c3nccc(N4CCC(O)CC4)n3)cc(Cl)c2O1 (configuration not stated),PXC50,"BOTTOM 2.296775574, HILLSLOPE 1.512300698, MAX_EFFECT 82.17821782, TOP 96.63760695",4.5
same,PXC50,"BOTTOM 6.226174125, HILLSLOPE 1.41403245, MAX_EFFECT 85.50724638, TOP 100.0",4.49
same,PXC50,"BOTTOM -3.72600926, HILLSLOPE 1.42983, MAX_EFFECT 83.15412186, TOP 100.0",4.35
